Results taken from PubChem BioAssay (NCATS).
Records with an inconclusive call do not appear. Activity calls are given as the source filed them. Unless noted, the call rests on the fitted dose curve; in most records, active means well fitted curve in the direction sought with a large enough effect; inconclusive means small, poorly fitted or top-dose-only effect, or another doubt; inactive means no such curve, though single readings can be large; an effect the other way counts as inactive or inconclusive.

Experiments:
[1] = molecular target: Cytochrome P450 1A2 (Homo sapiens) (UniProt P05177); assay: p450-cyp1a2 (AID 410; calls by dose curve;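 further: -100% = full effect of reference inhibitor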)
Method in brief: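 Human CYP1A2 (20nM) demethylated Luciferin-ME at its Km (100uM) in 100mM KPO4. After 10 min compound preincubation, NADPH regeneration ran the reaction 60 min at room temperature. Luciferin was read by luminescence, normalized to 57 uM furafylline.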

[2] = Stat Signaling Pathway (AID 446; active means well fitted curve in either direction with a large enough effect, not every such curve was filed as active;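 further: ME-180 cervical cancer cells given 40 pM IL-6 alongside compound; SIE-controlled beta-lactamase reporter measured as 460/530 nm FRET emission ratio; on the % scale 0 is the no-effect control and ±100 the full control effect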); conditions: ME-180 (cervical carcinoma) SIE beta-lactamase reporter, IL-6 stimulated, 5 h; at 17.2 µM (top of the series) unless noted
Method in brief: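 IL-6/STAT signaling read in ME-180 cells via an SIE beta-lactamase reporter. Stimulus was 40 pM IL-6 (its AC50) for 5 hrs, so both activation and inhibition register.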

[3] = molecular target: Glucocorticoid receptor (Homo sapiens) (UniProt P04150); assay: GR-GFP Redistribution (AID 450;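 active means compounds whose dose series gives a full or clear partial fitted curve of increased nuclear translocation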; further: potency means the concentration at half of the fitted maximal effect)
[4] = molecular target: Glucocorticoid receptor (Homo sapiens) (UniProt P04150); assay: GR-EFC Redistribution (AID 451; calls by dose curve; further: potency means the concentration at half of the fitted maximal effect); conditions: CHO-K1 GR-EFC translocation, beta-gal luminescence, 2 h
Method in brief: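 CHO-K1 cells expressing nuclear EA and GR-ED fragments of b-gal; compounds titrated up to 46 uM final, 2 h at 37 C. GR nuclear translocation read as complemented b-gal luminescence after 1 h RT detection.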

[5] = molecular target: Mitogen-activated protein kinase 10 (Mus musculus) (UniProt Q61831); assay: JNK3 AlphaScreen Assay (AID 530; active means well fitted curve in either direction with a large enough effect, not every such curve was filed as active;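 further: kinase came from lysate of stimulated human HepG2 cells; signal reports phosphorylation of biotinylated GST-cJun 1-79 at Ser73 with 10 µM ATP; on the % scale 0 is the no-effect control and ±100 the full control effect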)
Method in brief: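 qHTS format: compounds tested as titrations against IL-1beta/TNF-alpha-activated HepG2 lysate JNK3 with biotin-GST-cJun substrate and 10 uM ATP at room temperature. Loss of anti-phospho-cJun AlphaScreen signal indicates inhibition.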

[6] = molecular target: 3',5'-cyclic-AMP phosphodiesterase 4B (Homo sapiens) (UniProt Q07343); assay: qHTS Assay for Inhibitors of PDE-IV (AID 607; active means well fitted activation curve with a large enough effect in the main read-out, with a control signal flat, not every such curve was filed as active; further: % of control where 0% means no effect)
Method in brief: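 Live HEK293 cells with a modified cyclic nucleotide-gated (CNG) channel report intracellular cAMP via membrane-potential dye fluorescence (ex 535/em 590 nm). Endogenous PDE-IV was targeted. Compounds were tested at up to 22.9 uM final; RO 20-1724 100 uM served as control.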

[7] = molecular target: ATP-dependent 6-phosphofructokinase (Trypanosoma brucei brucei) (UniProt O15648); assay: qHTS Assay to Find Inhibitors of T. brucei phosphofructokinase: hit validation (AID 492961); further: on the % scale 0 is the no-effect control and ±100 the full control effect
Method in brief: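 Luminescence from ADP-Glo reports ADP generated as T. brucei PFK (1.25 nM) phosphorylates 0.5 mM fructose-6-phosphate using 0.1 mM ATP. Reactions ran 45 min at room temperature, pH 8.0.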

[8] = S16 Schwann cell PMP22 intronic element firefly luciferase assay (AID 624032); further: potency means the concentration at half of the fitted maximal effect; nearly all actives have a fitted effect of over 30% in size
Method in brief: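 Rat S16 Schwann cells stably carrying firefly luciferase driven by a PMP22 intronic element, in 10% FBS, treated 24 h at 37 C. ONE-Glo luminescence normalized to PTC124 control and DMSO (0%); curves classed by r2, magnitude and activity.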

[9] = qHTS profiling for inhibitors of Plasmodium falciparum proliferation (AID 504749); further: potency means the concentration at half of the fitted maximal effect; nearly all actives have a fitted effect of over 60% in size; conditions: P. falciparum in erythrocytes, SYBR Green DNA, 72 h
Method in brief: (§1)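 Readout was DNA-dye fluorescence from lysed cultures, ex 485/em 535 nm. Parasitized red cells had grown 72 h with compound; data scaled between 0.29 uM artemisinin and DMSO wells and corrected using vehicle-only plates.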

[10] = test system: 3D7; assay: as above; conditions: P. falciparum in erythrocytes, SYBR Green DNA, 72 h; series mostly up to 28.7 µM
Method in brief: as §1

[11] = test system: 7G8; assay: as above; conditions: P. falciparum in erythrocytes, SYBR Green DNA, 72 h; series mostly up to 28.7 µM
Method in brief: as §1

[12] = test system: AA1029; assay: as above; conditions: P. falciparum in erythrocytes, SYBR Green DNA, 72 h; series mostly up to 28.7 µM
Method in brief: as §1

[13] = test system: AS120; assay: as above; conditions: P. falciparum in erythrocytes, SYBR Green DNA, 72 h; series mostly up to 28.7 µM
Method in brief: as §1

[14] = test system: ATS189; assay: as above; conditions: P. falciparum in erythrocytes, SYBR Green DNA, 72 h; series mostly up to 28.7 µM
Method in brief: as §1

[15] = test system: ATS95; assay: as above; conditions: P. falciparum in erythrocytes, SYBR Green DNA, 72 h; series mostly up to 28.7 µM
Method in brief: as §1

[16] = test system: C2A; assay: as above; conditions: P. falciparum in erythrocytes, SYBR Green DNA, 72 h; series mostly up to 28.7 µM
Method in brief: as §1

[17] = test system: CP185; assay: as above; conditions: P. falciparum in erythrocytes, SYBR Green DNA, 72 h; series mostly up to 28.7 µM
Method in brief: as §1

[18] = test system: CP191; assay: as above; conditions: P. falciparum in erythrocytes, SYBR Green DNA, 72 h; series mostly up to 28.7 µM
Method in brief: as §1

[19] = test system: CP192; assay: as above; conditions: P. falciparum in erythrocytes, SYBR Green DNA, 72 h; series mostly up to 28.7 µM
Method in brief: as §1

[20] = test system: CP194; assay: as above; conditions: P. falciparum in erythrocytes, SYBR Green DNA, 72 h; series mostly up to 28.7 µM
Method in brief: as §1

[21] = test system: CP201; assay: as above; conditions: P. falciparum in erythrocytes, SYBR Green DNA, 72 h; series mostly up to 28.7 µM
Method in brief: as §1

[22] = test system: CP203; assay: as above; conditions: P. falciparum in erythrocytes, SYBR Green DNA, 72 h; series mostly up to 28.7 µM
Method in brief: as §1

[23] = test system: CP211; assay: as above; conditions: P. falciparum in erythrocytes, SYBR Green DNA, 72 h; series mostly up to 28.7 µM
Method in brief: as §1

[24] = test system: CP215; assay: as above; conditions: P. falciparum in erythrocytes, SYBR Green DNA, 72 h; series mostly up to 28.7 µM
Method in brief: as §1

[25] = test system: CP217; assay: as above; conditions: P. falciparum in erythrocytes, SYBR Green DNA, 72 h; series mostly up to 28.7 µM
Method in brief: as §1

[26] = test system: CP237; assay: as above; conditions: P. falciparum in erythrocytes, SYBR Green DNA, 72 h; series mostly up to 28.7 µM
Method in brief: as §1

[27] = test system: CP238; assay: as above; conditions: P. falciparum in erythrocytes, SYBR Green DNA, 72 h; series mostly up to 28.7 µM
Method in brief: as §1

[28] = test system: CP247; assay: as above; conditions: P. falciparum in erythrocytes, SYBR Green DNA, 72 h; series mostly up to 28.7 µM
Method in brief: as §1

[29] = test system: CP250; assay: as above; conditions: P. falciparum in erythrocytes, SYBR Green DNA, 72 h; series mostly up to 28.7 µM
Method in brief: as §1

[30] = test system: CP252; assay: as above; conditions: P. falciparum in erythrocytes, SYBR Green DNA, 72 h; series mostly up to 28.7 µM
Method in brief: as §1

[31] = test system: CP256; assay: as above; conditions: P. falciparum in erythrocytes, SYBR Green DNA, 72 h; series mostly up to 28.7 µM
Method in brief: as §1

[32] = test system: CP260; assay: as above; conditions: P. falciparum in erythrocytes, SYBR Green DNA, 72 h; series mostly up to 28.7 µM
Method in brief: as §1

[33] = test system: CP262; assay: as above; conditions: P. falciparum in erythrocytes, SYBR Green DNA, 72 h; series mostly up to 28.7 µM
Method in brief: as §1

Glucocorticoid receptor (Homo sapiens), sequence (P04150 whole entry, looked up, the tested form may be a part): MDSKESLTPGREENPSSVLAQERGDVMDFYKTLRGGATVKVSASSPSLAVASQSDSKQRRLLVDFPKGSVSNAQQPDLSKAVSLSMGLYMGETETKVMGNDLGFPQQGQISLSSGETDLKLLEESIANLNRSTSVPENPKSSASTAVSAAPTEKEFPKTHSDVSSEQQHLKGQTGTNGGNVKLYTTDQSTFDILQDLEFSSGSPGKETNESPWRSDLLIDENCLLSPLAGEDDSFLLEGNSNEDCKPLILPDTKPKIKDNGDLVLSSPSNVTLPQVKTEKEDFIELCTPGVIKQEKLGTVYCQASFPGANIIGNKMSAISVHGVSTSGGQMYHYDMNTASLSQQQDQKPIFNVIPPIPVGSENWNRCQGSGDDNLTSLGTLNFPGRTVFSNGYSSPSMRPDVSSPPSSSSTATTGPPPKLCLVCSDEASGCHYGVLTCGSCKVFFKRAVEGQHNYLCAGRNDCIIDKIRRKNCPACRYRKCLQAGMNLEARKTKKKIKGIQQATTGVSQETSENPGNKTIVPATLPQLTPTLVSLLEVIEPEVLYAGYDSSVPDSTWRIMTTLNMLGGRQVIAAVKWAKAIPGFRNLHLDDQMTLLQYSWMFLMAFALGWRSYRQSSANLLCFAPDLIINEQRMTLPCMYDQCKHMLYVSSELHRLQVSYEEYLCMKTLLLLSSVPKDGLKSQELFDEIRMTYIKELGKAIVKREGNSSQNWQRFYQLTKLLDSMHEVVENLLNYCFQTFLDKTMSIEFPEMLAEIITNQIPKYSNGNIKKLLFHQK
3',5'-cyclic-AMP phosphodiesterase 4B (Homo sapiens), sequence (Q07343 whole entry, looked up): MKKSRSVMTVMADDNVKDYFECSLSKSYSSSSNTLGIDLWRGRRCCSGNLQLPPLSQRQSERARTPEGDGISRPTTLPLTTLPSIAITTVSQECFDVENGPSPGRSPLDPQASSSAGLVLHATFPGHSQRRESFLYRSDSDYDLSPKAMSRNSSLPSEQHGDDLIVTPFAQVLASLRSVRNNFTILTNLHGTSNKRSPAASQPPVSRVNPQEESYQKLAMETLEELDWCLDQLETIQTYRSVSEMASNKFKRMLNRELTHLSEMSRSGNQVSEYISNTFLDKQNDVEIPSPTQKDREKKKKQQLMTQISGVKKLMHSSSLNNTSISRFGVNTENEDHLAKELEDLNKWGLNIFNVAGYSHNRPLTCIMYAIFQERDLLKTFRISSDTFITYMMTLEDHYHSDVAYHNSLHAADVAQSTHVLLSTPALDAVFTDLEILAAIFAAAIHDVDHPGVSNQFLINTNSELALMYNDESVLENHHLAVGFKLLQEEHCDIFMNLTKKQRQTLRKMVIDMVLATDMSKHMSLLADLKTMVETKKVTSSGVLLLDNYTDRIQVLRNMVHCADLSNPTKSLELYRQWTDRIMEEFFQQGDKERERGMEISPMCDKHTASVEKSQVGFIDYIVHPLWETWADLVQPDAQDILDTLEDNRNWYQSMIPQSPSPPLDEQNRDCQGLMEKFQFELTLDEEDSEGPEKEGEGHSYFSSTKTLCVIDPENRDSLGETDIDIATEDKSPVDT
ATP-dependent 6-phosphofructokinase (Trypanosoma brucei brucei), sequence (O15648 whole entry, looked up): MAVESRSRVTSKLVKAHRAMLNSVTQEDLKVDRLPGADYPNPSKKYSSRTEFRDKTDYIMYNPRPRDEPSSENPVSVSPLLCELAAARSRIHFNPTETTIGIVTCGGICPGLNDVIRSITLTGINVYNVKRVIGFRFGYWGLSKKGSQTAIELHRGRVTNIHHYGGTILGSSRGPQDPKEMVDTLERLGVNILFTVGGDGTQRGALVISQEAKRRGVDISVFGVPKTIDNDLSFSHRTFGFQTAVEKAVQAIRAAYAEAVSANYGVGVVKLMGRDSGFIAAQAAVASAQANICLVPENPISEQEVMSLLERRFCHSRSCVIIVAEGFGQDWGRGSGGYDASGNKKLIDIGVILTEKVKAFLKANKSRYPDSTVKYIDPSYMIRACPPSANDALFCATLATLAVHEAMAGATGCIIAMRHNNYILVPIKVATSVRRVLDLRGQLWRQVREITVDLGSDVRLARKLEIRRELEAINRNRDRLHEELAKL
Cytochrome P450 1A2 (Homo sapiens), sequence (P05177 whole entry, looked up): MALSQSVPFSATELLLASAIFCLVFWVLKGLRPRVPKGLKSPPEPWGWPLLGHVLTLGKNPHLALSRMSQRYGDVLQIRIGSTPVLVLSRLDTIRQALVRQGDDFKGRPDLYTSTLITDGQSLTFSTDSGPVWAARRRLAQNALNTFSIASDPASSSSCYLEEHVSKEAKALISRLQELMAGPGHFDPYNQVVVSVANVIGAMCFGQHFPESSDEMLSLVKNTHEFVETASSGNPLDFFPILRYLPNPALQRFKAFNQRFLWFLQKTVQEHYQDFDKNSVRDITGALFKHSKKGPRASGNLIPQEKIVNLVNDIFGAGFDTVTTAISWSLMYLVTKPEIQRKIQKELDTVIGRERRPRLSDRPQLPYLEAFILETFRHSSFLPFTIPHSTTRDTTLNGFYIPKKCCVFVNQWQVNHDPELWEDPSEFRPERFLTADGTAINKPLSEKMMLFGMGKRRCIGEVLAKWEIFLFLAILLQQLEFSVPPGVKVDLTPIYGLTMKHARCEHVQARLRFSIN

CC[C@]1([C@H]2O[C@@H]([C@@H]3O[C@](O)(CO)[C@@H](C)C[C@H]3C)C[C@H]2C)CC[C@@H]([C@]2(C)CC[C@@]3(C[C@@H](O)[C@@H](C)[C@@H]([C@H](C)[C@H](OC)[C@H](C)C(=O)O)O3)O2)O1
inactive: Potency [1] | activity, negative = inhibition [2] -3.04% | Potency [3] > 20600 nM | Potency [4] > 20600 nM | Potency [5] | Potency [6] | Potency [7]
active: Potency [8] 510 nM | Potency ([9]; parasite line A) 25.1 nM | Potency ([9]; parasite line B) 25.1 nM | Potency [10] 25.1 nM | Potency [11] 15.8 nM | Potency [12] 39.8 nM | Potency [13] 22.4 nM | Potency [14] 50.1 nM | Potency [15] 50.1 nM | Potency [16] 28.2 nM | Potency [17] 50.1 nM | Potency [18] 31.6 nM | Potency [19] 33.8 nM | Potency [20] 33.8 nM | Potency [21] 42.6 nM | Potency [22] 23.9 nM | Potency [23] 33.8 nM | Potency [24] 33.8 nM | Potency [25] 39.8 nM | Potency [26] 17.8 nM | Potency [27] 35.5 nM | Potency [28] 31.6 nM | Potency [29] 39.8 nM | Potency [30] 35.5 nM | Potency [31] 50.1 nM | Potency [32] 20 nM | Potency [33] 26.9 nM
